High-throughput results (PubChem BioAssay)
The list is not random: actives were taken first. Their share in the collection is about 0.9%.
RXFP1 antagonist: qHTS Assay for Antagonists of the Relaxin Receptor RXFP1 | Relaxin receptor 1 (Homo sapiens), Q9HBX9 | HEK293-RXFP1, relaxin-stimulated cAMP HTRF, 30 min; hits give low values | activity change, negative = inhibition, % at 57.5 µM | hit rate 0.59% among 350,000;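 active = activity change of -60% or lower, but not beyond a set lower limit; inconclusive = change between -60% and -40%, or beyond the set limit; inactive = change above -40%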; also: % is scaled to controls: 0 for no effect and ±100 for the full control effect
Target sequence (Q9HBX9 whole entry, looked up): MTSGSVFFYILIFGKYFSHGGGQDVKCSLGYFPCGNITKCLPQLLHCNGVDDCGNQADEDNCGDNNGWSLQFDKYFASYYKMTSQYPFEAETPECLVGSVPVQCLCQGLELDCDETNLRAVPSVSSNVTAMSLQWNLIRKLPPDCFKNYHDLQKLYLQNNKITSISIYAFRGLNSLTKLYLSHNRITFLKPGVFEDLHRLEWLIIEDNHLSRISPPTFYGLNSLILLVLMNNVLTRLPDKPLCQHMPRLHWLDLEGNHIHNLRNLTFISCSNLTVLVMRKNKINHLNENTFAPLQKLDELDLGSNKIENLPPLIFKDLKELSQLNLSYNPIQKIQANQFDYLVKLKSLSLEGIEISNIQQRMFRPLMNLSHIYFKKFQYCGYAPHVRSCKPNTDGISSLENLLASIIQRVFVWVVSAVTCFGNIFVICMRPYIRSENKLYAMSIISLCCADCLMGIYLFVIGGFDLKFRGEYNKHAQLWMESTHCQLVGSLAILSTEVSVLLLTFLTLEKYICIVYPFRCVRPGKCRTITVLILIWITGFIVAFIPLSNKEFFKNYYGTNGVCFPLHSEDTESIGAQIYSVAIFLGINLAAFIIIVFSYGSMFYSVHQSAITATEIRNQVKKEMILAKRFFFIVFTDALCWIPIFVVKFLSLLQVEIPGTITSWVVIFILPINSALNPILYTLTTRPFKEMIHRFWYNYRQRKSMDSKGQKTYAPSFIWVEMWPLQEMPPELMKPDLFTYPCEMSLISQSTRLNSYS
gsp ag: qHTS for Agonist of gsp, the Etiologic Mutation Responsible for Fibrous Dysplasia/McCune-Albright Syndrome: qHTS; gsp mutant cells, cAMP HTRF, 30 min; Potency, µM (titrated, usually from 76.9 µM), inactives show at the top dose activation (cAMP increase), hits mostly activators; hit rate 0.13% among 340,000; AID 624287, 2012; active = well fitted activation curve with a large enough effect; inconclusive = small, poorly fitted or top-dose-only effect, or another doubt; inactive = no such curve, though single readings can be large or run the other way; cell line not stated here;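 also: phosphodiesterase inhibitor Ro 20-1724 added with compounds to block cAMP breakdown; potency is read from the fitted curve at half-maximal effect; nearly all actives have a fitted effect of over 60% in size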
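Cells in DMEM/10% FBS with G418 were pretreated with compounds in DMSO plus […] (300 uM stock) for 30 min at 37C. cAMP was measured by HTRF (cAMP-d2 plus anti-cAMP antibody-K) after 30 min at room temperature.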
RXFP1 ag: qHTS Assay for Agonists of the Relaxin Receptor RXFP1 | AID 2676, 2010 | HEK293T-RXFP1 cAMP TR-FRET, 30 min; response scale: percent of porcine relaxin response, buffer zero | Relaxin receptor 1 (Homo sapiens), Q9HBX9 | hit rate 0.3% among 370,000 | Potency, µM (highest dose often 57.5 µM), for inactives: at the highest dose activation, actives largely listed as activators; active = well fitted activation curve with a large enough effect; inconclusive = small, poorly fitted or top-dose-only effect; also: potency is read from the fitted curve at half-maximal effect; % is scaled to controls: 0 for no effect and ±100 for the full control effect; nearly all actives have a fitted effect of over 60% in size
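HEK293 cells stably expressing RXFP1, treated 30 min at 37C with compounds plus PDE4 inhibitor Ro 20174; cAMP measured by HTRF TR-FRET. Normalized to buffer and 29 nM porcine relaxin; EC50 by Hill fit.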
gsp antagonist: qHTS for Antagonists of gsp, the Etiologic Mutation Responsible for Fibrous Dysplasia/McCune-Albright Syndrome: qHTS. gsp-mutant cells, cAMP HTRF, 30 min. Potency, µM (highest dose often 76.9 µM), inactives show at the highest dose activity change, negative = inhibition, most hits filed as inhibitors. hit rate 0.4% among 340,000. AID 624288, 2012; calls by dose curve; cell line not stated here;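 also: intracellular cAMP measured with PDE inhibitor Ro 20-1724 present during compound exposure; potency is read from the fitted curve at half-maximal effect; % is scaled to controls: 0 for no effect and ±100 for the full control effect; nearly all actives have a fitted effect of over 65% in size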
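Cells in G418 medium, seeded 16-24 h, 37C; buffer exchange to DPBS + 1 mM CaCl2, 0.5 mM MgCl2, 0.05% BSA; cpds in DMSO + […] (300 uM stock), 30 min 37C; HTRF cAMP detection.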
* marks the source's active call; other numbers are inactive results; ? = inconclusive; · = no result shown; ! = not confirmed by another sample; [ ] = dose if it differs, or a comment.

SMILES	RXFP1 antagonist	gsp ag	RXFP1 ag	gsp antagonist
CC(=O)c1cccc(OCc2cc(C(=O)N3CCSCC3)no2)c1	-7.8	-6.4%[15.4 µM]	-0.4%	6.8%
Cc1ccc(NC(=O)C2SC(=Nc3ccccc3)C(C(=O)Nc3ccc(Cl)cc3)=C2N)cc1 (configuration not stated)	-66.4*	-9.5%[15.4 µM]	-0.7%	-7.7%
COC(=O)c1ccc2c(=O)n(-c3ccccc3)c(=S)[nH]c2c1	-98.7*	-33.4%	-1.0%	-12.9%
O=C(Nc1ccc(N2CCOCC2)c(Cl)c1)c1ccc2c(c1)OCCO2	-5.8	-8.4%	-0.2%	-6.7%
Cc1ccccc1CNC(=O)c1cnc2sc(N3CCOCC3)nn2c1=O	-7.3	·	5.1%	·
CC(C)CCn1c2ccccc2c2cc(CC(N)=O)ccc21	-72.4*	2.1%	0.4%	1.4%
O=C(NNc1c2ccccc2nc2ccccc12)c1cccc(O)c1	3.0	26.7%	3.7%	-10.9%
CN(C(=O)c1cc(S(=O)(=O)N2CCc3ccccc32)cn1C)C1CCCCC1	-103.4*	-19.0%	-0.1%	-11.4%
Cc1ccc(NC(=O)c2ccc3c(SCC(=O)O)c4c(nc3c2)CCCC4)c(Br)c1	19.5	12.6µM*	11.2%	-22.4%
O=C1c2ccccc2NC(c2ccc(Br)s2)N1O (configuration not stated)	-1.2	15.8µM*	·	-1.7%
COC(=O)COc1cccc(NS(=O)(=O)c2cccc([N+](=O)[O-])c2)c1	-4.5	-3.4%[15.4 µM]	-1.7%	-8.3%
Cc1ccc2nc(SCC(=O)Nc3ccc(F)cc3)nc(=O)n2c1	9.6	14.1µM*	21.6%	17.5%
COc1ccc(CNC(=O)c2oc3c(c2C)-c2nn(Cc4ccccc4Cl)cc2CC3)cc1	?	·	22.4%	·
Cc1ccc(Nc2c(-c3ccc(N(C)C)cc3)nc3ccccn23)cc1	-8.9	·	22.5%	·
COC(=O)c1nc2n(n1)C(c1cc(OC)ccc1OC)C(C(=O)Nc1ccc(C)cc1C)=C(C)N2 (configuration not stated)	·	·	0.1%	·
CCC1(c2ccccc2)SC(N)=NC1=O (configuration not stated)	1.3	-82.0%	·	-3.5%
Cc1ccccc1OCC(=O)Nc1ccc2nc(SCC(=O)N3CCCC3)sc2c1	-86.4*	·	2.9%	·
COc1cc(NS(=O)(=O)c2ccc(C)cc2C)cc(OC)c1OC	9.4	?	1.7%	35.5µM*
Cc1cccc(CN2CCc3c([nH]c4ccccc34)C2)c1	?	-3.1%	2.8%	1.9%
C/C(N)=C(/C#N)C(=O)CSc1nnc(SCc2ccc(Cl)cc2)s1	-9.4	2.3%	4.6%	?
O=C(Nc1ccc(Cc2ccncc2)cc1)C1CCC(N2C(=O)C3C4C=CC(C5CC45)C3C2=O)CC1 (configuration not stated)	-16.1	?	-1.5%	7.94µM*
Nc1ccc(-c2cc3ccccc3oc2=O)cc1	10.5	-14.8%[15.4 µM]	4.4%	7.0%
CCCCC(=O)NC(c1ccc([N+](=O)[O-])cc1)c1c(O)ccc2ccccc12 (configuration not stated)	-61.7*	2.6%[15.4 µM]	0.1%	?
O=C(NNC(=O)c1ccc(Br)o1)c1ccc(NC(=O)c2ccccc2)cc1	-16.5	13.3%[15.4 µM]	1.6%	·
COc1ccc(C2/C(=C(\O)c3ccc4c(c3)OCCO4)C(=O)C(=O)N2Cc2cccnc2)cc1OC (configuration not stated)	4.2	24.2%	18.5%	13.1%
SMILES	RXFP1 antagonist	gsp ag	RXFP1 ag	gsp antagonist
COCCn1c(=S)[nH]c2cc(C(=O)N3CCN(c4ccccc4OC)CC3)ccc2c1=O	-112.4*	4.5%	0.1%	-3.4%
O=C1C(=O)N(CCCN2CCOCC2)C(c2ccc(Cl)cc2)/C1=C(\O)c1ccc2c(c1)OCCO2 (configuration not stated)	28.9	11.2µM*	?	27.9%
Cc1ccc2c(CN3CCN(Cc4ccccc4Cl)CC3)cc(=O)oc2c1	0.8	·	3.5%	·
COc1ccc(C(c2c(C)[nH]n(C(N)=S)c2=O)C(C#N)C#N)cc1 (configuration not stated)	8.1	-28.7%	-0.2%	7.0%
O=C(Cn1ccc2cc(S(=O)(=O)N3CCCCCC3)ccc21)NCCc1ccc(Cl)cc1	0.3	·	-1.0%	·
CN(Cc1cccc(F)c1)CC(O)COCc1ccccc1Cl (configuration not stated)	-27.2	8.6%	2.8%	11.2µM*
O=C1C2CC=CCC2C(=O)N1c1ccc(N2CCN(c3ccccn3)CC2)c([N+](=O)[O-])c1 (configuration not stated)	-31.2	-1.1%	1.2%	22.4µM*
CCOc1ccc(NCc2cccn2-c2nnc(N3CCC(C(=O)NCc4ccccc4Cl)CC3)s2)cc1	-2.2	·	0.4%	·
COc1ccc(CCNC(=O)CCCn2c(=O)c3ccccc3n(Cc3ccccc3C#N)c2=O)cc1OC	·	·	-1.0%	·
NS(=O)(=O)c1ccc(N2CCCCS2(=O)=O)cc1	25.4	·	·	·
CCCCNC(=S)NCC(c1ccccc1)c1c[nH]c2ccccc12 (configuration not stated)	-9.4	-14.9%	1.0%	-28.9%
Cc1cc(C)c(S(=O)(=O)Nc2ccc(-c3ccc(N4CCCCC4)nn3)cc2)c(C)c1	-25.2	·	-0.5%	·
Nn1cnc2c([nH]c3ccccc32)c1=O	1.2	1.6%	-1.0%	4.4%
COc1ccc(CNC(=O)c2ccc(Cn3c(=O)c4cccn4c4cccnc43)cc2)c(OC)c1	2.2	·	?	·
CC(=O)N1N=C(c2ccc(C)o2)CC1c1cccc(F)c1 (configuration not stated)	-60.8*	?	-1.3%	-3.7%
COc1ccc(CCOC(=O)c2ccc(N)c([N+](=O)[O-])c2)cc1	-66.4*	4.3%	-2.3%	-22.2%
O=C(NNC(=S)Nc1ccccc1)c1cc(-c2cccnc2)nc2ccccc12	-60.7*	1.0%[15.4 µM]	2.2%	-17.5%
CCC(CC)C(=O)Nc1nnc(SCc2cc(=O)n3cccc(C)c3n2)s1	4.3	·	-0.1%	·
CCN(C(=O)c1ccc2c(Cl)c3c(nc2c1)CCC3)c1cccc(C)c1	·	·	1.4%	·
c1ccc2c(c1)[nH]c1c(N3CCSCC3)ncnc12	2.5	20.9%	1.0%	14.1µM*
FC(F)(F)c1cccc(Nc2nc3nonc3nc2Nc2ccc(Cl)cc2)c1	-82.2*	·	2.0%	·
O=C(CCC1CCN(Cc2ccccc2)CC1)c1ccc2c(c1)NCCCC2	-34.6	·	·	·
Cc1cccc(C)c1N1CCN(C(=O)c2ccc3c(c2)OCO3)CC1	-61.7*	1.5%[15.4 µM]	-0.5%	-14.1%
Cc1ccc(CNC(=O)c2ccc3c(c2)NC(=O)C(CS(=O)(=O)Cc2cccc(C)c2)N3)cc1 (configuration not stated)	-19.5	·	?	·
CC(=O)Nc1ccc(NC(=O)COc2cccc3c2OC(C)(C)C3)cc1	-7.6	3.5%	3.4%	6.0%
SMILES	RXFP1 antagonist	gsp ag	RXFP1 ag	gsp antagonist
CCN(CC)c1ccc(NC(=O)CCS(=O)(=O)c2cc3c(cc2Cl)NC(=O)CO3)c(C)c1	·	·	15.9%	·
Nc1nonc1-n1nnc(C(=O)N/N=C/c2cccnc2)c1CSc1ccc(Cl)cc1	-64.8*	-7.0%	0.9%	35.5µM*
S=c1nc[nH]c2c1[nH]c1ccccc12	18.6	12.6µM*	7.08µM*	55.0%
Cc1c(C(=O)N(C)c2ccccc2)sc2nc(-c3ccc(F)cc3)cn12	-29.9	·	4.4%	·
Nc1nonc1-n1nnc(C(=O)N/N=C/c2cccnc2)c1CSc1ccccc1	-6.1	-81.0%	-0.2%	-22.4%
CCOC(=O)COc1ccc2nsnc2c1Cl	-7.7	0.0%	6.4%	?
Cc1ccc(CNC(=O)c2ccc3c(c2)nc(C)n3-c2cccc(F)c2)cc1	-3.1	·	2.4%	·
